# Rv3671c inh: inhibitors of M. tuberculosis serine protease Rv3671c. inhibition, % at 5.96 µM. P9WHR9. 320,000 tested, 0.048% active. AID 2606; in the data active = inhibition above about 38%;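 note: extracellular domain of Rv3671c used as enzyme; 0% = enzyme with DMSO and 100% = no enzyme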
# FBA Mtb inh: Mtb fructose-bisphosphate aldolase inhibition; P9WQA3; purified M. tuberculosis FBA, fluorescence read-out; inhibition, % at 1 µM; 360,000 tested, 2.3% active; AID 588726; in the data active = inhibition above about 27%;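 note: 0% = vehicle and 100% = reference inhibitor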
# Target sequence (P9WQA3 whole entry, looked up): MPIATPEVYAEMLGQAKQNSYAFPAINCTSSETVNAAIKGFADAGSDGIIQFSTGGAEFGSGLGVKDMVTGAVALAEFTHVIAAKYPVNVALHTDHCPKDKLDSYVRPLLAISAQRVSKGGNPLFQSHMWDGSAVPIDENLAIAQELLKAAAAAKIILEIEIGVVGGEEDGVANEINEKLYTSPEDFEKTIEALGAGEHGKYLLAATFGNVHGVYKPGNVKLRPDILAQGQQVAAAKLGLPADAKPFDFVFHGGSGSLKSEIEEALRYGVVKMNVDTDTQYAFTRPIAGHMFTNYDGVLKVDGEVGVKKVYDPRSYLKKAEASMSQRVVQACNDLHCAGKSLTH
# RecA splice inh: blocks M. tuberculosis RecA intein splicing; 290,000 tested, 0.75% active; inhibition, % (test concentration not listed); cell-free RecA intein splicing, fluorescence; P9WHJ3; in the data active = inhibition above about 30%;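 note: 0% = vehicle wells and 100% = reference inhibitor control wells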
# GDH-TPI counter: inhibits GDH-TPI coupling enzymes, artifact for Mtb FBA screen; AID 588335; GDH-TPI coupled enzyme counterscreen, NADH absorbance; inhibition, % at 4.8 µM; 360,000 tested, 1.2% active; in the data active = inhibition above about 30%;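 note: 0% = DMSO wells and 100% = wells lacking the enzyme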
# Mtb UGM inh: inhibitors of M. tuberculosis UDP-galactopyranose mutase | inhibition, % at 10 µM | P9WIQ1 | purified UGM, fluorescence polarization probe displacement | 320,000 tested, 0.06% active; in the data active = inhibition above about 10%, passing the limit was not always enough
# Mtb bLac sens: beta-lactam sensitization of Mtb H37Rv | inhibition, % at 25 µM | 330,000 tested, 0.27% active | M. tuberculosis H37Rv growth with meropenem, percent inhibition;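 note: growth measured after seven days incubation then overnight dye step; 0% = bacteria only wells and 100% = bacteria with antibiotic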
# GFP chromo cs: counter-screen: blocks GFP chromophore formation | shares compounds with RecA splice inh | cell-free GFP chromophore formation, fluorescence | EC50, µM | 2,100 tested, 83% active | AID 434968
# Starred values were filed as active, the others as inactive; ? = inconclusive; / = not tested or not shown. A selection: hits, their analogues and other compounds. The true share with any hit is near 4%. Unless noted, the rule behind the calls is not given here.
SMILES,Rv3671c inh,FBA Mtb inh,RecA splice inh,GDH-TPI counter,Mtb UGM inh,Mtb bLac sens,GFP chromo cs
O=C(NCc1ccc(F)cc1)C(c1ccccc1)c1ccccc1,-7,1,2,6,2,5,/
Cc1[nH]n(-c2ccccc2)c(=O)c1/C=C1\C=NN=C1c1ccccc1,-27,-3,82*,12,1,-5,7.4*
CC(=O)Oc1ccc(/C=C2/C(=O)N(c3ccccc3)N=C2C)cc1,-163,-2,93*,11,-2,5,3.5*
C[C@H](NS(=O)(=O)c1ccc(F)cc1)C(=O)OCC(=O)c1c(N)n(C)c(=O)n(C)c1=O,9,1,/,3,0,0,/
O=C(CSCc1ccc([N+](=O)[O-])cc1)N/N=C/c1cccnc1,-3,4,38*,-1,-2,1,>38
O=c1c2ccccc2ncn1CCOc1ccccc1[N+](=O)[O-],0,-5,9,0,2,2,/
COC(=O)c1sc(N)c(C(=O)OC)c1Cn1ncc(Cl)c(Cl)c1=O,1,3,31*,9,-3,16,1.6*
COCCn1c(C)cc(C(=O)COC(=O)c2ccc3ncsc3c2)c1C,4,1,3,-3,0,90,/
COc1cc2c3nnc(-c4ccc(F)cc4)c-3cn(Cc3cccc(C)c3)c2cc1OC,-20,11,-14,-12,9,4,/
COc1cc(C(=O)Nc2cccc(-c3nc4ccccc4o3)c2C)cc(OC)c1OC,/,-5,-5,-13,/,/,/
CCCCNC1=CC(=O)C(=O)c2ccccc21,-20,-6,97*,2,1,17,0.98*
CCCCn1nnnc1C(c1ccc(OC)cc1)N1CCN(C/C=C/c2ccccc2)CC1 (stereo not drawn),/,-1,/,/,/,/,/
COc1ccc(-c2c(C)c3cc(O)ccc3oc2=O)cc1OC,-25,1,-2,13,3,4,/
Fc1ccc(Nc2nc(NCc3ccco3)c3ccccc3n2)cc1,3,2,49*,-2,1,98,18*
O=c1cc(-c2ccc(Cl)c(Cl)c2)[nH][nH]1,-57,-4,88*,8,-3,1,6.6*
O=C(NC1CCCCC1)C(c1ccco1)N(C(=O)C(F)(F)F)C1CC1 (stereo not drawn),4,-8,3,8,0,1,/
Cc1[nH][nH]c(=O)c1C(c1ccc(N(C)C)c(Br)c1)c1c(C)[nH][nH]c1=O,-8,-4,97*,1,5,-1,0.47*
CCC(=O)OCCNc1cc(SCCC(=O)OC)c2nonc2c1[N+](=O)[O-],-6,-5,45*,14,-1,100,26*
Cc1cc(C)c2c(c1)-c1c(ssc1=S)C(C)(C)N2C(=O)CSc1nncn1C,4,-3,46*,8,1,-2,9.8*
O=C(Nc1ccccc1)NN(C(=O)CCl)c1ccccc1,2,1,68*,-2,-1,86,15*
Nc1ccc(N2CCCCC2)c2nonc12,-93,-7,75*,-1,-1,6,11*
COc1cccc(C(=O)Nc2nc(SCc3ccc(Cl)cc3)n[nH]2)c1,11,2,39*,1,-3,-5,>38
CSc1ncc(C(=O)O)c(C)n1,8,-1,0,-1,4,-1,/
COC(=O)c1ccccc1NC1=C/C(=N\S(=O)(=O)c2ccc(C(=O)O)cc2)c2ccccc2C1=O,-92,-7,63*,12,0,53,?
O=C(COc1ccc2c3c(c(=O)oc2c1)CCC3)N1CCN(c2ccccc2)CC1,5,9,5,10,-5,-8,/
SMILES,Rv3671c inh,FBA Mtb inh,RecA splice inh,GDH-TPI counter,Mtb UGM inh,Mtb bLac sens,GFP chromo cs
COC(=O)CSc1[nH]c2ccc(F)cc2c1[N+](=O)[O-],-10,-1,-143,29,-2,100,/
COCCOCCn1c(CCCO)nc2ccccc21,1,1,-6,14,2,-4,/
CCc1cccc(CC)c1NC(=O)COC(=O)c1ccc(F)c(S(=O)(=O)N(CC)CC)c1,-11,-1,-1,7,-4,6,/
Cc1ccc(-c2nnc(Sc3nc4ccccc4o3)c3ccccc23)cc1,-1,2,77*,7,-1,4,0.93*
CCOc1ccc(Cl)cc1S(=O)(=O)N1CCCC1,5,-1,0,-8,-3,/,/
CCOC(=O)N1CCC(NC(=O)CCc2c(C)nc3ncnn3c2C)CC1,-4,-1,0,11,-2,-19,/
Cc1ccc(CN2CCSc3ccc(C(=O)N4CCOCC4)cc32)cc1,-4,17,4,19,2,-6,/

# Screens as filed in PubChem.
